Screening data deposited in PubChem by National Center for Advancing Translational Sciences (NCATS).
GLS inh = inhibitors of human glutaminase (GLS); 410,000 compounds, 0.21% hits; Potency, µM (titrated, usually from 45.5 µM), for inactives: at the top dose activity change, negative = inhibition, hits mostly inhibitors; GLS enzymatic activity, qHTS titration
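hKGA in 45 mM KH2PO4 (pH 8.2), 0.02% Tween-20 with compound, then 1mM L-Glutamine (stock as added) plus glutamate oxidase/HRP/Amplex red coupling mix. Fluorescence read initially and after 30 min at RT; signal change reflects glutamate formation.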
TrxR1 substrate = substrates of rat thioredoxin reductase 1 | O89049 | purified TrxR1 substrate turnover, NADPH consumption readout | Potency, µM (highest dose often 114 µM), without a hit: top-dose activity change, negative = substrate turnover | 390,000 compounds, 0.01% hits | AID 588456; note: nearly all actives have a fitted effect of over 50% in size
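Rat TrxR1, dispensed at 90 nM, was prereduced with 400 uM NADPH (final) for 5 min at ~22 deg C, then incubated with compound 15 min before 400 uM selenite. A first-read NADPH fluorescence drop versus no-compound background flagged substrates.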
rTrxR1 inhibitor = rat TrxR1 inhibition. O89049. recombinant rTrxR1, NADPH fluorescence consumption, selenite substrate. 390,000 compounds, 1% hits. Potency, µM (titrated, usually from 114 µM), without a hit: at the top dose activity change, negative = inhibition, usual class: inhibitors; note: nearly all actives have a fitted effect of over 65% in size
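Rat TrxR1 (90 nM in the dispensed reagent) was pre-reduced with 400 uM NADPH for 5 min at room temperature, then incubated with compound for 15 min. After 400 uM selenite was added, NADPH fluorescence (Ex 340/Em 450 nm) was followed for 8 min.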
mIDH1 inhibitor = blocks human mutant IDH1 R132H enzyme | O75874 | IDH1-R132H enzyme, NADPH consumption, diaphorase/resazurin fluorescence | Potency, µM (titrated, usually from 76.6 µM), inactives show top-dose activity change, negative = inhibition, actives largely listed as inhibitors | 390,000 compounds, 0.093% hits; note: nearly all actives have a fitted effect of over 65% in size
Target sequence (O75874 whole entry R132H, stated change not applied): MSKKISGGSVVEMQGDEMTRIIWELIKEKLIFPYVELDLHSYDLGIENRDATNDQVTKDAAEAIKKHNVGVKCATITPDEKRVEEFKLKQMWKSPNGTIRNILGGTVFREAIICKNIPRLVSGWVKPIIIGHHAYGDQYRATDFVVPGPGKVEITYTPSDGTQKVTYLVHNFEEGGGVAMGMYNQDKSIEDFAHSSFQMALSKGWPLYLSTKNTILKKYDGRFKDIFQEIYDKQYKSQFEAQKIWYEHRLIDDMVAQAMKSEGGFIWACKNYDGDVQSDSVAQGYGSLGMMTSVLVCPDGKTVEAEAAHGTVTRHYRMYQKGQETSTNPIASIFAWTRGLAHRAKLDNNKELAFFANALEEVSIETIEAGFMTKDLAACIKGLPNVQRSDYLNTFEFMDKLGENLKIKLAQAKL
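IDH1-R132H (0.5 ug/mL) preincubated 30 min with compound, then NADPH (0.016 mM) and alpha-KG (2 mM) added; 80 min at RT, pH 7.5. Remaining NADPH coupled via diaphorase/resazurin to fluorescence (540/590 nm); concentration-response curves normalized to no-enzyme control.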
An asterisk follows results filed as active; i = inactive; ? = inconclusive; . = not tested or not shown; ! = not active in a repeat; [ ] = dose if it differs, or a comment. An excerpt weighted towards active compounds, which were near 1.2% of everything screened. Calls come from the whole dose curve; as a rule, active = well fitted curve in the direction sought with a large enough effect; inconclusive = small, poorly fitted or top-dose-only effect, or another doubt; inactive = no such curve, though single readings can be large; an effect the other way counts as inactive or inconclusive. % is set by controls: 0 for no effect and ±100 for the full control effect; potency is the fitted concentration of half-maximal effect.

SMILES	GLS inh	TrxR1 substrate	rTrxR1 inhibitor	mIDH1 inhibitor
CCOc1cccc(CNC(=O)c2ccc(N3CCCC3)c(NC(=O)NCc3ccc(F)cc3)c2)c1	2.8%	1.7%[57.1 µM]	4.9%[57.1 µM]	-25.3%
NS(=O)(=O)c1ccc(-c2ccc(C=C3C(=O)c4ccccc4C3=O)o2)cc1	-0.8%	1.8%	-1.6%	3.7%
CCCC(=O)C1=C(c2ccc(C)c(C)c2)N(C(=O)CCC)n2c(CC)nnc2S1	0.8%	5.6%[57.1 µM]	15.2%[57.1 µM]	3.0%
CCOC(=O)CNC=C(C(=O)OCC)C(=O)OCC	0.0%	4.7%[57.1 µM]	-3.5%[57.1 µM]	2.5%
C=CCNc1nnc(SC2CC(=O)N(c3ccc(OC)cc3)C2=O)s1 (stereo not drawn)	2.7%	10.8%	3.98µM*	-1.1%
COc1ccc(-c2nc3c(C#N)c[nH]n3c2NC2CCCC2)c(OC)c1	12.6µM*	7.1%	20.4%	16.6%
CCOC(=O)CC(NS(=O)(=O)c1ccc(OC)c(OC)c1)c1cccc([N+](=O)[O-])c1 (stereo not drawn)	2.3%	-8.1%	-7.5%	1.2%
Cc1cc(C)c2nc(N3C(=O)C(O)=C(C(=O)c4ccco4)C3c3cccc(O)c3)sc2c1 (stereo not drawn)	-26.4%	-5.2%	?	36.9µM*
O=C(c1cc(C2CCCCN2S(=O)(=O)Cc2ccccc2)on1)N1CCOCC1 (stereo not drawn)	1.1%	.	.	.
COc1ccc(C(=O)N2CCCC(CO)(Cc3ccccc3C)C2)o1 (stereo not drawn)	-8.1%	0.3%	50.1µM*	6.3%
CC(=O)Nc1ccc(/C=C/c2sc3ccccc3[n+]2CCCCI)cc1	.	-11.8%	?	.
NS(=O)(=O)c1ccc(N2N=C(c3ccccc3)CC2c2cccc(F)c2)cc1 (stereo not drawn)	1.9%	757.1%	38.6%	-13.8%
Cc1ccccc1NS(=O)(=O)c1cccc(C(=O)Nc2cccc(C(=O)O)c2)c1	1.3%	2.3%	17.8%	0.0%
COc1ccc(/C=C2\CCc3c2nc2ccccc2c3C(=O)O)cc1OC	11.2µM*	11.7%	-3.5%	0.0%
CN(C)c1ncc(C2=C(Cl)C(=O)C(N3CCCC3)=C(Cl)C2=O)s1	12.0%	1.0%	2.51µM*	19.3%
COc1cc(/C=C2\N=C(C)OC2=O)cc(OC)c1OC	12.9%	5.1%	44.7µM*	3.0%
COC(=O)c1c(N2C(=O)CC(Sc3ccccc3C(=O)O)C2=O)sc2c1CCCC2 (stereo not drawn)	-0.2%	3.3%	79.4µM*	-4.5%
C=CCSc1nnc(N2C(=O)C(O)=C(C(=O)c3ccco3)C2c2ccccc2F)s1 (stereo not drawn)	22.7%	-14.1%	50.1µM*	24.9%
COc1cc(NS(=O)(=O)c2ccc(NC(=S)NC(=O)/C=C/c3ccc(OC)c(OC)c3)cc2)ncn1	-1.7%	-9.4%[57.1 µM]	-8.3%[57.1 µM]	?
CC1CCN(S(=O)(=O)c2ccc3c(c2)N(CC(=O)Nc2ccc(F)c(Cl)c2)C(=O)CO3)CC1	-6.7%	-6.8%	1.1%	-18.3%
CCOC(=O)c1c(C)[nH]c(C)c1S(=O)(=O)N(C)CC(=O)Nc1ccc(C)c(F)c1	-5.2%	-1.7%[57.1 µM]	14.0%[57.1 µM]	2.9%
O=S(=O)(CCN1CCN(C(c2ccccc2)c2ccccc2)CC1)C(F)(F)F	0.0%	1.0%[57.1 µM]	1.58µM*	-0.9%
O=C1NN(c2ccccc2)C(=O)/C1=C\c1ccccc1	-7.7%	-4.7%	28.2µM*	-3.8%
C=CCN=c1scc(-c2ccco2)n1/N=C/c1ccc(O)c(O)c1O	10µM*	-3.5%	?	12.0%
O=C(O)c1ccc(-n2cccn2)c([N+](=O)[O-])c1	6.9%	-13.4%	56.2µM*	1.0%
SMILES	GLS inh	TrxR1 substrate	rTrxR1 inhibitor	mIDH1 inhibitor
CN(C)Cc1cc(C(C)(C)C)c(O)c(C(C)(C)C)c1	-1.5%	11.6%[57.1 µM]	8.91µM*	20.2%
O=c1[nH]c2ccccc2nc1/C=C(\O)c1cccs1	4.2%	-2.1%[57.1 µM]	3.9%[57.1 µM]	6.7%
Cc1ccc(CNC(=O)CC(C)S(=O)(=O)c2ccc3c(c2)NC(=O)CO3)cc1 (stereo not drawn)	-4.1%	-0.4%	22.9%	-11.7%
CCOC(=O)CSc1nnc([C@H](Cc2ccccc2)NC(=O)OC(C)(C)C)o1	0.0%	0.9%	1.3%	7.5%
O=C(C1=C(O)C(=O)N(c2nc3ccc(Cl)cc3s2)C1c1ccco1)c1ccco1 (stereo not drawn)	17.8µM*	-7.7%	?	0.0%
COc1ccc(C2=CC3=C(Br)C(=O)C(C)(OC(=O)c4ccc(Cl)nc4)C(=O)C3=CO2)cc1 (stereo not drawn)	-29.1%	8.0%	12.6µM*	6.9%
O=c1oc(-c2ccc(O)c(O)c2)cc2cc(O)cc(O)c12	17.8µM*	31.5%	8.0%	-7.7%
C/C=C\C=C\C(=O)N1CC2(CC(c3cccc(NC(=O)COc4ccc(Cl)cc4)c3)=NO2)C[C@H]1C(N)=O (stereo partly drawn)	-20.3%	12.3%[57.1 µM]	25.1µM*	1.6%
CCc1ccc(-c2nc(CS(=O)CC(=O)NC3CC3)c(C)o2)cc1 (stereo not drawn)	-10.4%	-4.7%	15.8µM*	-2.7%
COC(=O)c1ccccc1NC(=S)NC(=O)c1ccc(C)cc1	1.8%	-9.3%	39.8µM*	2.6%
C=CCOc1cccn2c(N(C)C(=O)c3ccncc3)c(CC)nc12	6.1%	.	.	.
CCOC(=O)C(=Cc1ccc(-n2ccnc2)cc1)C(=O)OCC	-1.3%	-1.3%	20µM*	-7.6%
CCCCCCCCCCCCOCCOCCOCCOCCOCCOCCOCCOCCOCCO	4.8%	.	.	.
